According to PubChem BioAssay AID834 (PCMD, 2007):
Screen size: about 85,000 compounds; about 120 (0.14%) were called active.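 How the source made its calls: active means inhibition above 20%; inactive means inhibition below 20%.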 Shown is part of a subset that was picked to be rich in actives.

Assay: clotrimazole potentiators killing Candida biofilms, primary screen, with clotrimazole, Alamar Blue (AID 834);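 further: preformed 24 hr biofilms exposed to compound for 48 hr; 0% = biofilm without compound and 100% = blank killed by clotrimazole plus chlorhexidine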
Conditions: C. albicans biofilm + clotrimazole, at 6 µM, active compounds read high

SMILES | inhibition
O=C(Nc1ccccc1-c1nnn(CC(=O)N2CCCc3ccccc32)n1)c1cccc(Cl)c1 | -4.65% (inactive)
Cc1ccc(S(=O)(=O)NCC(C)NS(C)(=O)=O)cc1 (configuration not stated) | 3.23% (inactive)
Cc1csc(OCC(=O)Nc2ccc(C)c(C)c2)n1 | 4.83% (inactive)
O=C(COC(=O)c1n[nH]c2ccccc12)NCc1ccccc1 | 1.24% (inactive)
CC(C)(C)c1nc2ccccc2c(=O)n1N1C(=O)c2ccccc2C1=O | 1.87% (inactive)
O=C(NCc1ccccn1)c1cc(-c2ccccc2Cl)on1 | -4.95% (inactive)
NC1=NC(=O)C2(COC(c3ccccc3Cl)OC2)S1 (configuration not stated) | 14.2% (inactive)
OC(c1ccccc1)c1nccn1Cc1ccccc1 (configuration not stated) | 6.12% (inactive)
CCOc1cccc(C(=O)Nc2nnc(-c3cccs3)s2)c1 | 5.64% (inactive)
CCOC(=O)/C(C#N)=C\c1c(C)cc(C)c(COC(C)=O)c1C | 5.54% (inactive)
CC(C)NC(=O)CSc1nnc(COc2ccccc2Cl)o1 | 5.07% (inactive)
COc1ccc(CN2CCCCC2C)cc1OC (configuration not stated) | 0.38% (inactive)
Cc1ccc(/C=N/NC(=O)C2=NNC(c3ccccc3)(c3ccccc3)C2)c(O)c1 | 2.75% (inactive)
CC(C)(C)n1nnnc1C(c1ccc(Cl)cc1)N1CCSCC1 (configuration not stated) | 6.98% (inactive)
CS(=O)(=O)Nc1ccc(C(=O)N2CCCC2)cc1 | 6.23% (inactive)
CN(C)[C@@H]1C(=O)C(C(N)=O)=C(O)[C@@]2(O)C(=O)C3=C(O)c4c(O)ccc(Cl)c4[C@@H](O)[C@H]3C[C@@H]12 | 29.9% (active)
O=C1C(Cl)=C(N2CCOCC2)C(=O)N1c1ccccc1 | 3.34% (inactive)
O=C(CSc1nnc(-c2cccs2)n1Cc1ccccc1)N1CCc2ccccc2C1 | 6.37% (inactive)
COc1c(F)c(F)c(C(=O)O)c(Nc2ccccc2C)c1F | 0.13% (inactive)
CCOc1ccccc1NC(=O)c1cccnc1 | 4.81% (inactive)
Oc1ccc(-c2onc3ccc(Cl)cc23)cc1 | 3.22% (inactive)

SMILES | inhibition
COc1ccc(C2=NOC3(CC(=O)N(c4ccc(Cl)cc4)C3=O)C2)c(OC)c1 (configuration not stated) | 8.25% (inactive)
CCc1c(O)cc2n(c1=O)-c1ccccc1C2(C)C | 5.21% (inactive)
COC(=O)c1ccc(Sc2ccc(F)cc2)c(N)c1 | 2.2% (inactive)
O=C(NCc1ccccc1)[C@@H]1CSC2c3ccccc3C(=O)N21 (some centres not stated) | -0.55% (inactive)
Cc1ccc(-c2noc(CSc3nnc(-c4ccncc4)n3-c3ccc(F)cc3)n2)cc1 | 5.84% (inactive)
CCOC(=O)CSc1nc2ccc(C)cc2[nH]1 | 4.49% (inactive)
CCC(C)NC(=O)c1cc(Cl)ccc1OC (configuration not stated) | 3.81% (inactive)
COc1ccc(C2C(C#N)=C(/N=C/N3CCOCC3)OC3=C2C(=O)CC(C)(C)C3)cc1OC (configuration not stated) | 13.5% (inactive)
CC(=O)N(C)c1ccc(NC(=O)C(F)(F)F)cc1 | 0.77% (inactive)
COc1ccc(Nc2cc(=O)oc3ccccc23)cc1 | 5.52% (inactive)
Cc1ccc(C(c2nnnn2CS(=O)(=O)c2ccc(C)cc2)N2CCC(C(N)=O)CC2)cc1 (configuration not stated) | -1.5% (inactive)
CCNc1nc(NC(C)C)nc(OCCOC(=O)c2ccccc2)n1 | 2.57% (inactive)
Cc1ccc(N(Cc2ccc(C(=O)Nc3ccccc3C(=O)NCc3ccco3)cc2)S(C)(=O)=O)cc1C | 0.88% (inactive)
Cc1cccc(CCNS(=O)(=O)c2ccc(S(=O)(=O)NC3CCCC3)cc2)c1 | -0.29% (inactive)
CC(C)Nc1ncnc2c1nnn2Cc1ccccc1 | -1.71% (inactive)
CCN(c1ccccc1)S(=O)(=O)c1ccc(C(=O)Nc2nccs2)cc1 | 2.15% (inactive)
COC(=O)c1sc(=S)n(-c2ccc(Cl)cc2)c1C | 5.98% (inactive)
CN1C(=O)C(CC(N)=O)N(NC(=O)c2ccc(Cl)cc2)C1=S (configuration not stated) | 7.03% (inactive)
O=C(NC(C(=O)NCCN1CCOCC1)C12CC3CC(CC(C3)C1)C2)C1CCCCC1 (configuration not stated) | -1.05% (inactive)
Cc1ccc(CN(N=Nc2nonc2N)c2nonc2N)c(C)c1 | 1.82% (inactive)
Cc1ccc(CS(=O)(=O)CCC(=O)NC2CC2)cc1 | 8.04% (inactive)

SMILES | inhibition
COc1ccc(S(=O)(=O)NCc2ccc(C(=O)N(C)Cc3ccco3)cc2)cc1 | 4.38% (inactive)
S=C1NC(c2ccccc2)=NCN1c1ccc(Br)cc1 | 5.98% (inactive)
CC1CCc2c(nc3ncnn3c2Nc2ccc(OC(F)(F)F)cc2)C1 (configuration not stated) | 2.5% (inactive)
CCC(C)NC(=O)CCCc1ccccc1 (configuration not stated) | 5.94% (inactive)
N#CC1=C(SCc2ccc(C#N)cc2)N=C(N)C(c2nc(-c3ccccc3)cs2)C12CCCCC2 (configuration not stated) | -2.54% (inactive)
COC(=O)c1ccccc1NC(=O)CN(Cc1ccc(Cl)cc1)S(C)(=O)=O | 9.25% (inactive)
CCC(C)NC(=O)c1ccccc1NC(=O)c1ccccc1N(C)S(C)(=O)=O (configuration not stated) | -0.05% (inactive)
O=C(NCCSCc1ccccc1)c1ccc(Cl)c(S(=O)(=O)N2CCOCC2)c1 | 9.31% (inactive)
CCOc1cc(NC(=O)c2cnccn2)c(OCC)cc1NC(=O)c1ccc(C)cc1 | 10.1% (inactive)
CCOc1ccccc1C(=O)NC1CC2CCCC(C1)N2Cc1ccccc1 (configuration not stated) | 1.7% (inactive)
CCCCNC(=O)C1(c2ccc(OC)cc2)CCOCC1 | 3.55% (inactive)
CCSc1nc(-c2ccc(OC)cc2)cc(-c2ccc(OC)cc2)c1C#N | 3.4% (inactive)
CCOC(=O)c1c(NC(C)=O)sc2c(O)c(Br)ccc12 | 7.32% (inactive)
CCn1c(SCC(=O)Nc2ccc(OC)c(OC)c2)nnc1-c1c[nH]c2ccccc12 | 2.3% (inactive)
Cc1ccc(-n2ccc(=O)c(C(=O)O)n2)cc1 | 2.26% (inactive)
CCS(=O)(=O)Nc1ccc(C2=NN(S(=O)(=O)c3ccc(F)cc3)C(c3ccco3)C2)cc1 (configuration not stated) | 2.91% (inactive)
Cc1ccc(S(=O)(=O)N(c2cccc(C)c2)C2CCS(=O)(=O)C2)cc1 (configuration not stated) | 11.2% (inactive)
CC/C(O)=N\S(=O)(=O)c1ccc(N=NN(C)C)cc1 | 3.86% (inactive)
COC(=O)Nc1ncc(CN2CCCCC2)s1 | -1.41% (inactive)
Cc1[nH]n(-c2ccc(Cl)cc2)c(=O)c1/C=N/n1c(C)nc2ccccc2c1=O | 7.46% (inactive)
